What was measured:
Conditions in all cases: Compound Concentration (nM):1000
[1] = tested on: T1, SIK
T1 construct: gene SIK1

[2] = tested on: SLK
[3] = tested on: T2, SNARK
T2 construct: gene NUAK2

[4] = tested on: SNRK
[5] = tested on: SRC
[6] = tested on: SRMS
[7] = tested on: SRPK1
[8] = tested on: SRPK2
[9] = tested on: SRPK3
[10] = tested on: STK16
[11] = tested on: STK33
[12] = tested on: STK35
[13] = tested on: STK36
[14] = tested on: STK39
[15] = tested on: SYK
[16] = tested on: SgK110
[17] = tested on: T3, TAK1
T3 construct: gene MAP3K7

[18] = tested on: TAOK1
[19] = tested on: TAOK2
[20] = tested on: TAOK3
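Also: KINOMEscan scanMAX binding as percent activity remaining versus control; lower means stronger binding.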

| SMILES | Percent Control [1] [%] | Percent Control [2] [%] | Percent Control [3] [%] | Percent Control [4] [%] | Percent Control [5] [%] | Percent Control [6] [%] | Percent Control [7] [%] | Percent Control [8] [%] | Percent Control [9] [%] | Percent Control [10] [%] | Percent Control [11] [%] | Percent Control [12] [%] | Percent Control [13] [%] | Percent Control [14] [%] | Percent Control [15] [%] | Percent Control [16] [%] | Percent Control [17] [%] | Percent Control [18] [%] | Percent Control [19] [%] | Percent Control [20] [%] |
| --- | --- | --- | --- | --- | --- | --- | --- | --- | --- | --- | --- | --- | --- | --- | --- | --- | --- | --- | --- | --- |
| Cl.O=S1CCN(Cc2ccc(-c3ccc4ncnc(Nc5ccc(OCc6ccccc6)c(F)c5)c4c3)o2)CC1 [GW576924A] | 100 | 100 | 96 | 100 | 100 | 100 | 100 | 100 | 78 | 100 | 84 | 100 | 100 | 100 | 100 | 100 | 100 | 100 | 100 | 100 |
| Cc1cc(O)cc(C)c1/C=C/c1cncc(C(N)=O)c1 [GW435821X] | 38 | 100 | 92 | 100 | 57 | 38 | 88 | 100 | 85 | 98 | 94 | 69 | 100 | 100 | 74 | 100 | 100 | 74 | 91 | 98 |
| NS(=O)(=O)c1ccc(N/N=C2\C(=O)Nc3ccc(-c4cnco4)cc32)cc1 [GW276655] | 77 | 86 | 49 | 55 | 83 | 73 | 100 | 100 | 76 | 46 | 100 | 99 | 100 | 88 | 100 | 73 | 32 | 86 | 95 | 98 |
| COc1ccccc1-c1cc(/C=C2\C(=O)Nc3ncc(Br)cc32)cc(Br)c1O [GW442130X] | 100 | 100 | 89 | 100 | 91 | 100 | 100 | 100 | 100 | 87 | 100 | 100 | 100 | 67 | 100 | 100 | 81 | 93 | 100 | 89 |
| O=C(Nc1n[nH]c2nc(-c3ccc(O)cc3)c(Br)cc12)C1CC1 [SB-725317] | 100 | 41 | 100 | 100 | 100 | 100 | 100 | 100 | 100 | 76 | 96 | 100 | 100 | 99 | 100 | 100 | 95 | 1 | 2.6 | 2.6 |
| COc1ccc2cc(-c3c(-c4ccncc4)nc(-c4ccc(S(C)(=O)=O)cc4C)n3C)ccc2c1 [SB-633825] | 96 | 1.7 | 82 | 91 | 82 | 85 | 90 | 76 | 83 | 93 | 89 | 57 | 82 | 66 | 78 | 85 | 80 | 84 | 77 | 74 |
| Cl.O=C(Nc1ccc(Oc2ccc3[nH]c(NC(=O)c4ccccc4)nc3c2)cc1)Nc1cc(C(F)(F)F)ccc1F [GW709042A] | 100 | 70 | 92 | 89 | 98 | 91 | 89 | 93 | 70 | 88 | 29 | 95 | 100 | 100 | 99 | 100 | 58 | 90 | 91 | 98 |
| Nc1ncnc2occ(-c3ccc(NC(=O)Nc4cc(C(F)(F)F)ccc4F)cc3)c12 [GW770249X] | 100 | 6.3 | 87 | 100 | 92 | 91 | 74 | 76 | 63 | 97 | 11 | 95 | 100 | 100 | 38 | 100 | 3.2 | 75 | 67 | 74 |
| CCS(=O)(=O)c1ccc(OC)c(Nc2ncc(-c3cccc(F)c3)o2)c1 [GW621970X] | 100 | 100 | 100 | 100 | 19 | 67 | 92 | 97 | 100 | 38 | 95 | 100 | 100 | 100 | 81 | 100 | 100 | 87 | 100 | 100 |
| CN1CCN(C(=O)c2ccc(NC(=O)Nc3ccc(N(C)c4ccnc(Nc5ccc(CS(C)(=O)=O)cc5)n4)cc3)cc2)CC1.Cl [GW830263A] | 92 | 8.9 | 39 | 78 | 100 | 77 | 2.3 | 80 | 7.7 | 15 | 92 | 71 | 37 | 79 | 34 | 89 | 25 | 71 | 76 | 83 |

— PMC7826789 (International Journal of Molecular Sciences, 2021)
